Source: PubChem BioAssay AID485350 (ICCB-Longwood Screening Facility, Harvard Medical School, 2010)
“And” between values parts separate entries of the source, which are not always exact repeats. Equal entries are not always repeated. The whole screen tested about 84,000 compounds, of which about 95 (0.1%) were called active. This is one part of a sample in which actives are shown more often than they occur. No stated cut-off is given here; in the data, active means inhibition above about 25% (passing the limit was not always enough); inactive means the rest.

test system: BasE (2,3-dihydroxybenzoate-AMP ligase), Acinetobacter baumannii ATCC 17978; assay: BasE siderophore enzyme inhibitors, primary screen, biochemical, Acinetobacter baumannii ATCC 17978, fluorescence polarization (AID 485350); conditions: purified BasE, fluorescence polarization binding displacement; hits give high values; concentration not given here;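 further: 0% = negative plate control signal and 100% = positive plate control signal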

inhibition, active:
Cc1csc(NC(=O)C2CCC(CNS(=O)(=O)c3cccc4nsnc34)CC2)n1 (stereo unspecified) 28.5%

inhibition, inactive:
Cc1cc2nc(N(C)C)c3ccccc3n2n1 2.28%
CCC(CC)=NNC(=O)c1cc(-c2ccccc2)n[nH]1 0.72%
Cc1occc1C(=O)Nc1cccc(-c2nn[nH]n2)c1 1.61%
COc1ccc(OCCNS(=O)(=O)Cc2ccccc2)cc1 3.47%
CC12CCC(=O)N1C(C(=O)OCc1cc(=O)n3cc(Br)ccc3n1)CS2 (stereo unspecified) 3.92%
O=C(Nc1ccccc1)Nc1ccc(Cl)c(Cl)c1 2.62%
COc1ccc(-n2c(-c3ccc(Cl)cc3)cnc2SCc2nccn2C)cc1 -1.16%
Nn1c(SCC2CCCCO2)nnc1-c1ccncc1 (stereo unspecified) 1.26%
Cc1c(CCC(C)C)c(NCCN2CCOCC2)n2c(nc3ccccc32)c1C#N 2.4%
CC1CN(CC(=O)Nc2ccccc2C(C)C)CC(C)O1 (stereo unspecified) -1.49%
Cn1c(=O)c2c(SC/C(O)=C(\C#N)c3nc4ccccc4[nH]3)nc(C(C)(C)C)nc2n(C)c1=O 0.74%
Cc1cccc(C(=O)NCC(=O)NN)c1 0.12%
CCOC(=O)c1c(C)oc2ncnc(N(C)Cc3ccccc3)c12 1.14%
CCSc1nnc(CNc2ccc(F)cc2)n1-c1ccc(C)cc1 1.16%
CC(Oc1ccc(F)cc1)C(=O)O (stereo unspecified) -0.06%
O=c1c(OCCc2ccccc2)c(-c2ccco2)oc2ccccc12 5.62%
c1ccc(-n2nnnc2Sc2nnc3n2CCCCC3)cc1 -0.02%
COc1ccc(CNn2cnnc2SCc2ccc(F)cc2)cc1OC -1.54%
O=S(=O)(NCc1ccc2c(c1)OCO2)c1cccc2nsnc12 0.67%
CCOC(=O)c1sc(=NC(C)=O)n(C)c1C -1.69%
CCOCCCn1c(CC(N)=O)n[nH]c1=S 0.4%
Cc1nc(SCC(=O)NC(C)(C#N)C2CC2)c2c(C)c(C)sc2n1 (stereo unspecified) -0.09%
O=C(O)CN1CCN(C(c2ccccc2)c2ccccc2)CC1 1.06%
Cc1oc(-c2cccc(Cl)c2)nc1CN1CCCC(C(=O)N2CCN(c3cccc(Cl)c3)CC2)C1 (stereo unspecified) -0.15%
CN(C(=S)NCc1ccccc1)C1CCCCC1 1.12%
COc1ccccc1OCCCn1cc(/C=C2/C(=N)N3C=CSC3=NC2=O)c2ccccc21 2.49%
CCN(CC)CC(O)Cn1c(=O)n(CC(O)CN(CC)CC)c(=O)n(CC(O)CN(CC)CC)c1=O (stereo unspecified) -0.02%
NNC(=O)c1ccc(COc2ccccc2)o1 -1.29%
CCOC(=O)Cn1c(=O)c(=O)n(C)c2c1c(C)nn2-c1ccccc1 -0.65%
CN(C)CCN=c1cc(-c2ccccc2)oc2ccc(Cl)cc12 -2.16%
O=C(CSc1cccc[n+]1[O-])c1cc2c3c(c1)CC(=O)N3CCC2 1.79%
Cc1ccccc1Nc1nc(N)nc(CNCc2ccccc2)n1 5.66%
S=c1[nH]nc(-c2ccncc2)n1/N=C/c1cccnc1 -0.5% and 1.06%
CCCCNc1ncc2c(n1)c(=O)c(C#N)c1[nH]c3ccccc3c(=O)n12 -8.32%
OC(CN1CCCCC1)CN1c2ccccc2Sc2ccccc21 (stereo unspecified) -0.28%
COC(=O)C(NC(=O)c1ccc(Cl)cc1)C(F)(F)F (stereo unspecified) 7.11%
Cc1ccc(S(=O)(=O)Nc2nc(O)c(C3=c4ccccc4=NC3=O)s2)cc1 2.18%
O=C(N/N=C/c1cccnc1)c1ccc(CN2CCOCC2)cc1 1.66%
CCN(Cc1ccc2c(c1)OCCO2)C(=O)c1ccc(-n2cccn2)cc1 -0.56%
CCN(Cc1ccccc1)C(=O)c1cccc(N2C(=O)CCC2=O)c1 1.51%
N#CCSc1[nH]c(=O)c(-c2nc(-c3ccccc3)cs2)cc1C#N 1.84%
CCn1cnc2c(=O)oc3ccc(S(=O)(=O)N4CCN(c5cc(Cl)ccc5C)CC4)cc3c21 2.98%
COC(=O)Cc1c(C)n[nH]c1C 1.01%
O=C(Cn1c(=O)oc2ccccc21)NCc1ccccc1 -2.65%
CSc1nnc(C)n1Cc1ccccc1 -0.73%
Nc1ccccc1C(=O)NCC1CCCO1 (stereo unspecified) -4.47%
Cc1cc(-c2nn(C)c(=O)c3ccccc23)cc(C)c1OC(=O)Nc1ccc(Cl)cc1 1.43%
CCN1C(=O)/C(=C/N(C(C)=O)c2ccccc2)OC1=S 1.08%
CCc1c(C)c(C#N)c2nc3ccccc3n2c1N1CCN(Cc2cc(Cl)ccc2OC)CC1 0.68%
CCN(C(=O)COc1ccc(Cl)cc1C)c1ccccc1 0.83%
